The source made the active and inactive calls.
Experiments:
[1] = small molecules captured by biotinylated probe aFSTL3 – biochemical, small-molecule microarray, fluorescence 635/667, stem cell growth factor project, primary screen (AID 1064); conditions: higher = more signal;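 note: measures binding of the biotinylated anti-FSTL3 antibody to printed compounds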
[2] = binders from COS7 lysate, DM2A8 probe, primary screen, torsin A project, cell lysate, small-molecule microarray, fluorescence 635/667 (AID 1065); conditions: higher = more signal, COS7 lysate expressing mutant human TOR1A
[3] = small molecules captured by biotinylated probe aFGF2 – biochemical, small-molecule microarray, fluorescence 635/667, stem cell growth factor project, primary screen (AID 1067); conditions: higher = more signal;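 note: measures binding of biotinylated aFGF2 protein to printed compounds on slides; z-score merges feature fluorescence and signal-to-noise across triplicate slides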
[4] = small molecules captured by biotinylated probe aFGF10 – biochemical, small-molecule microarray, fluorescence 635/667, stem cell growth factor project, primary screen (AID 1071); conditions: higher = more signal;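 note: score merges 667 nm spot intensity and signal to noise from triplicate slides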
[5] = target: Neurogenic locus notch homolog protein 2 (Homo sapiens) (UniProt Q04721); experiment: small molecules binding Notch2 protein – biochemical, small-molecule microarray, 635 nm fluorescence, stem cell growth factors, primary screen (AID 1073); conditions: higher = more signal
Sequence of Neurogenic locus notch homolog protein 2 (Homo sapiens) (Q04721 whole entry, looked up, canonical isoform): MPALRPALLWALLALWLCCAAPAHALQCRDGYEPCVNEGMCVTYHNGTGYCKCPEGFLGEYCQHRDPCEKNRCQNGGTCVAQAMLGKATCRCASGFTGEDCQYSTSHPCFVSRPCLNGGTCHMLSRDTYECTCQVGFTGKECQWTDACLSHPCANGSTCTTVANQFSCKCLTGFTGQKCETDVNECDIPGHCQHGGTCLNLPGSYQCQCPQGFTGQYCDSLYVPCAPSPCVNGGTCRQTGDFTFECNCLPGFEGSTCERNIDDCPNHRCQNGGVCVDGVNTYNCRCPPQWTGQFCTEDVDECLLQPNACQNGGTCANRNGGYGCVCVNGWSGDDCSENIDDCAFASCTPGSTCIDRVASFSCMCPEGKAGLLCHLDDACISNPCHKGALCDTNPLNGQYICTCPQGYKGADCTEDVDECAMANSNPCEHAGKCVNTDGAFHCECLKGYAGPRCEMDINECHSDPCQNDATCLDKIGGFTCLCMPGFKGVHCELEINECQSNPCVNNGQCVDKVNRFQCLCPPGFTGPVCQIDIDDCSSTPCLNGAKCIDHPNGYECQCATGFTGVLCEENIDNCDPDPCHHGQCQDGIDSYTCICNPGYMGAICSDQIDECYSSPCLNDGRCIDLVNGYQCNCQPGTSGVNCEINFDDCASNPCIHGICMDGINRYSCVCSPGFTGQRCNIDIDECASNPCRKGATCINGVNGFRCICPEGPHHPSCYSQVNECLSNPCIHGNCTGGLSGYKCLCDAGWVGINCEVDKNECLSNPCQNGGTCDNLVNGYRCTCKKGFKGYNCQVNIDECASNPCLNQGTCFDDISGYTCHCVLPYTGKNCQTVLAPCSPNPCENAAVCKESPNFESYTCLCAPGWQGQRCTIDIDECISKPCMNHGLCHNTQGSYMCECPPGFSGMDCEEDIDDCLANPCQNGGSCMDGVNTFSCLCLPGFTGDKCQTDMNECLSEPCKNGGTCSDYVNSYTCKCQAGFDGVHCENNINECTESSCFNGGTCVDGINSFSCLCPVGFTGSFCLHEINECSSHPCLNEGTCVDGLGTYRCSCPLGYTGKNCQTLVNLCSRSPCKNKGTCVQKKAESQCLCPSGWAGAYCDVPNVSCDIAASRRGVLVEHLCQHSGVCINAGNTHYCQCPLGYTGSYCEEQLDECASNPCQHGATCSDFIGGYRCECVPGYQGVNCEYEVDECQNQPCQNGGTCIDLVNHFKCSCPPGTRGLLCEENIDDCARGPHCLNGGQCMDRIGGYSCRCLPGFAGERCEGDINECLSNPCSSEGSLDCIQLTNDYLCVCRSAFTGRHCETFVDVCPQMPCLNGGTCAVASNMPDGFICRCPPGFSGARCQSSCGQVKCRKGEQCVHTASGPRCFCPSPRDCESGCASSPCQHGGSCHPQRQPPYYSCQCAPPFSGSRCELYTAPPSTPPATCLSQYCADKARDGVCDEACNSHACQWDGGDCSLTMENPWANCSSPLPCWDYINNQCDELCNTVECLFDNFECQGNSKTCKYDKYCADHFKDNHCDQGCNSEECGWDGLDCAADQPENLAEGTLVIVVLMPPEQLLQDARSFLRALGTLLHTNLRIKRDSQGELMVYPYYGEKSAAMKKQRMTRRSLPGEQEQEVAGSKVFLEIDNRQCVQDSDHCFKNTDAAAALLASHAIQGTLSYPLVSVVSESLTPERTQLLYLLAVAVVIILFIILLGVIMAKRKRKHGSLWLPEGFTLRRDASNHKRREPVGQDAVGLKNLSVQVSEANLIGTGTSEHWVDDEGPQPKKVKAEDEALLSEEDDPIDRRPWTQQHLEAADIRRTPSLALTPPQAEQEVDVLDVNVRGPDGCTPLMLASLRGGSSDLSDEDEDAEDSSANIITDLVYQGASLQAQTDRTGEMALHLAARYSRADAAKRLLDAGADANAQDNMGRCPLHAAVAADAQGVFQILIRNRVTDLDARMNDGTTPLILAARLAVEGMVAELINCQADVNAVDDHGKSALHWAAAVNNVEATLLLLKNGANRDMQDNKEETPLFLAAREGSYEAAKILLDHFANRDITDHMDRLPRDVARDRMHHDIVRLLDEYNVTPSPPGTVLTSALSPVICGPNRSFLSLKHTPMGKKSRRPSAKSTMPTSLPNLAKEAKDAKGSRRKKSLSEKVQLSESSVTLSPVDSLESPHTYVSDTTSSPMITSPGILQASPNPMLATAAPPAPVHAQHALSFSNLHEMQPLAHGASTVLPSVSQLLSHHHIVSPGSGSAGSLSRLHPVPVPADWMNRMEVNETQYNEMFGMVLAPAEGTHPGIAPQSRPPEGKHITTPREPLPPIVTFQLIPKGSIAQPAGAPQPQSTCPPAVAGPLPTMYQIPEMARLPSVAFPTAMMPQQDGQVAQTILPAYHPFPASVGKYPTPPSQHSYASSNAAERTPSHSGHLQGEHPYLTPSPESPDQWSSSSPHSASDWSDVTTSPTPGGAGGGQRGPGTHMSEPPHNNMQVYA

[6] = target: Pro-neuregulin-1, membrane-bound isoform (Homo sapiens) (UniProt Q02297); experiment: small molecules binding neuregulin-1 protein – biochemical, small-molecule microarray, fluorescence 635/667, psychiatric disease protein project, primary screen (AID 1075); conditions: NRG1 binding, 635 nm fluorescence, higher = more signal;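 note: score combines 667 nm spot fluorescence with signal to noise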
Sequence of Pro-neuregulin-1, membrane-bound isoform (Homo sapiens) (Q02297 whole entry, looked up, the tested form may be a part, canonical isoform): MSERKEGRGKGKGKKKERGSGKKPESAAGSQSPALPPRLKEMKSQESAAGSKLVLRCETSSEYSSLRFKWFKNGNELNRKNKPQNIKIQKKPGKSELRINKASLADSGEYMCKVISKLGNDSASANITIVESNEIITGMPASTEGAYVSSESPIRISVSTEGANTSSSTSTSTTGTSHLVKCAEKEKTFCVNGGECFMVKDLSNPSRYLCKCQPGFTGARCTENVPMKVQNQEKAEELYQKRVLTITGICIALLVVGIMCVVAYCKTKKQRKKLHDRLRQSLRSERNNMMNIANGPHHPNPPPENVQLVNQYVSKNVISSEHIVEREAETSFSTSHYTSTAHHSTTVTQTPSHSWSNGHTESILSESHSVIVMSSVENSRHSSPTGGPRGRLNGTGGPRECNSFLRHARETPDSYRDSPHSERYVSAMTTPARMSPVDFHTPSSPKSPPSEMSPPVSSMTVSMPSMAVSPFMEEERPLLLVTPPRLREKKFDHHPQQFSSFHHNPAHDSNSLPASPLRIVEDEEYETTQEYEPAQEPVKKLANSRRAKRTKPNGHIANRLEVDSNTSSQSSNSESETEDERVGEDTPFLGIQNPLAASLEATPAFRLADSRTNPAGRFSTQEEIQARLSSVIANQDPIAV

[7] = system: Neuregulin-1 EGF-like domain; experiment: small molecules binding NRG1 EGF domain – biochemical, small-molecule microarray, 635 nm fluorescence, primary screen (AID 1081); conditions: higher = more signal;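 note: binding of the protein to compounds printed on small-molecule microarray slides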
[8] = FRG1 expression reporter modulators in myotubes – cell-based, C2C12 myotubes, firefly/Renilla luciferase, luminescence, FRG1 inhibition for FSHD, primary screen (AID 1084); conditions: FRG1 promoter luciferase, higher = more signal, called active from +8 up or from −8 down
[9] = small molecules captured by biotinylated probe aFST – biochemical, small-molecule microarray, fluorescence 635/667, stem cell growth factor project, primary screen (AID 1086); conditions: higher = more signal;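 note: score merges 667 nm fluorescence with signal-to-noise of each printed compound spot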
[10] = binders of probe aHhip on microarray, primary screen, stem cell growth factor project, biochemical, small-molecule microarray, fluorescence 635/667 (AID 1087); conditions: higher = more signal;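 note: score merges spot fluorescence at 667nm with spot signal to noise ratio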

Row | Structure (SMILES) | composite z-score [1] | composite z-score [2] | composite z-score [3] | composite z-score [4] | composite z-score [5] | composite z-score [6] | composite z-score [7] | z-score [8] | composite z-score [9] | composite z-score [10]
1 | Cc1ccc(S[C@]2(C(=O)NC(C)C)CC(=O)N(Cc3cc(C(F)(F)F)cc(C(F)(F)F)c3)[C@@H]2c2ccc(CO)cc2I)cc1 | 0.808 | -0.666 | -0.103 | -0.345 | -1.7 | 1.53 | 0.74 | -0.321 (inactive) | -0.666 | -0.0994
2 | CC(C)=C1C(=O)C(c2ccccc2)=C2CN3C(=O)N(CCc4ccccc4)C(=O)[C@]3(Cc3ccccc3)[C@H]21 | 0.5 | -0.463 | -0.0612 | 0.103 | -0.272 | 0.0953 | -0.318 | 0.438 (inactive) | 0.0891 | -0.112
3 | CCOC(=O)C1=C[C@@H](c2ccccc2)N(S(=O)(=O)c2ccc(C)cc2)[C@H]1c1ccc(F)cc1 | -0.0809 | 0.347 | -0.0317 | 0.493 | 1.6 | 0.871 | 0.949 | -2.62 (inactive) | 0.541 | 0.0139
4 | COc1cccc([C@H]2N[C@H](C(=O)O)CC[C@@H]2C)c1 | -0.356 | 0.0291 | -0.0885 | -0.42 | 0.238 | -0.0739 | -0.212 | -0.0831 (inactive) | 0.425 | -0.127
5 | COc1ccc([Si](C)(C)[C@@H]2[C@@H](CC(=O)N(CCO)Cc3ccccc3)O[C@]3(C(=O)N(Cc4cccc(N5CCC5=O)c4)c4ccccc43)[C@H]2C)cc1 | -0.113 | 0.861 | -0.116 | 0.434 | 0.205 | 0.712 | 1.13 | -0.645 (inactive) | 0.147 | 0.0373
6 | [N-]=[N+]=Nc1ccccc1C[C@@]1(C(=O)N2CCOCC2)N=C(c2ccc(OCCCO)cc2)O[C@@H]1c1ccccc1N=[N+]=[N-] | 1.14 | 0.782 | 0.195 | 0.707 | 1.45 | 0.889 | 1.12 | -1.36 (inactive) | 1.18 | 0.0511
7 | Cc1ccc(S(=O)(=O)c2cc3oc2CC[C@@H](CO)NC(=O)N(C)Cc2cn(nn2)C[C@H](Cc2ccccc2)NC3=O)cc1 | 0.0181 | 0.345 | -0.0538 | 0.175 | -0.881 | 0.226 | 0.807 | -0.618 (inactive) | -0.265 | -0.194
8 | COc1ccc(CCN2C(=O)[C@@]3(c4ccc([N+](=O)[O-])cc4)CC(=O)N(CC45CC6CC(CC(C6)C4)C5)[C@@H]3c3ccc(CO)cc32)cc1 | 0.188 | -0.063 | 0.0201 | 0.142 | -0.18 | 0.978 | 0.956 | -0.241 (inactive) | -0.0561 | -0.0296
9 | O=C/C=C/c1ccc(/C=C/c2ccccc2)cc1 | 1.02 | 0.107 | -0.105 | -0.324 | -0.429 | -0.422 | -0.34 | 3.71 (inactive) | 0.204 | 0.154
10 | COC(=O)C1=C(C)N(Cc2ccccc2)c2c(C(=O)OC)c(C(=O)OC)c(C(=O)OC)c(=O)n2[C@@H]1c1ccccc1 | -0.274 | 0.657 | -0.0181 | 0.282 | 0.898 | 0.289 | 0.721 | 0.365 (inactive) | 0.224 | -0.0994
11 | CCN1C(C)=C(C(=O)OC)[C@@H](c2ccccc2)N2C(=O)[C@@]3(C(=O)OC)O[C@@]12[C@@H]1C(=O)CCC[C@@H]13 | -0.65 | 0.33 | -0.178 | 0.234 | -0.334 | -0.307 | 0.545 | -0.765 (inactive) | -0.183 | 0.351
12 | COCCOC(=O)N1C(=O)[C@@]2(c3cc(C#CC4=CCCCC4)ccc31)[C@H](C(=O)NC[C@H](O)c1ccccc1)[C@H]1C(=O)O[C@H](c3ccccc3)[C@H](c3ccccc3)N1[C@@H]2c1ccc(OCCO)cc1 | -0.409 | 0.782 | -0.0566 | 0.478 | 1.26 | 1.12 | 1.26 | 0.916 (inactive) | 0.575 | -0.0645
13 | COC(=O)C1=CC(c2ccc(CO)cc2)=CC(C2CC2)N(Cc2sc3ccccc3c2Cl)C=C1C(=O)OC (stereo not given) | 0.541 | 1.99 | 0.0083 | 0.88 | 1.26 | 1.68 | 1.33 | -2.15 (inactive) | 1.32 | 0.065
14 | [N-]=[N+]=NCc1ccccc1C[C@]1(C(N)=O)N=C(c2ccc(OCCCO)cc2)O[C@H]1c1ccccc1CN=[N+]=[N-] | 1.15 | 1.14 | 0.128 | 0.616 | 1.09 | 1.74 | 1 | -1.55 (inactive) | 0.823 | -0.3
15 | C=CC[C@]1(C(=O)NCC(O)CO)N=C(c2ccc(OCCCO)cc2)O[C@H]1c1ccccc1 (stereo not given in full) | 1.28 | -0.012 | -0.118 | -0.843 | -0.502 | 2.14 | 1.25 | -1.1 (inactive) | -0.0064 | -0.124
16 | C=CCC(OC(C)=O)[C@@H]1[C@@H](N(Cc2cc3ccccc3o2)C(=O)Cc2ccc(F)cc2)c2cc(OCCCO)ccc2N1C(=O)c1ccc(-c2ccccc2)cc1 (stereo not given in full) | 0.117 | -0.103 | -0.116 | -0.263 | -0.079 | -0.399 | -1.03 | 0.051 (inactive) | 0.141 | -0.0645
17 | COc1ccc(C(=O)Nc2ccc(CN3C(=O)[C@]4(O[C@H](CCn5cc(CCO)nn5)[C@@H]([Si](C)(C)c5ccc(OC)cc5)[C@@H]4C)c4ccccc43)cc2)cc1 | 0.263 | 0.259 | 0.0331 | 1.05 | 1.46 | 0.485 | 1.09 | -3.72 (inactive) | -0.177 | -0.0645
18 | COC(=O)[C@@]1(Cc2ccccc2N=[N+]=[N-])N=C(c2ccc(OCCCO)cc2)O[C@H]1c1ccccc1CN=[N+]=[N-] | 0.413 | 0.378 | -0.0899 | -0.136 | 0.0109 | 1.12 | 1.29 | -1.38 (inactive) | 0.69 | 0.0053
19 | O=C(NCc1ccccc1)[C@@]1(CCS(=O)(=O)c2ccccc2)COC(c2ccc(OCCCO)cc2)=N1 | 0.971 | 0.985 | 0.0025 | 0.382 | 1.17 | 2.16 | 1.18 | -4.58 (inactive) | 0.662 | -0.15
20 | O=C(CS)NCCCCCNC(=O)[C@H]1C[C@H]2C(=O)N3CCC[C@H]3C(=O)N2[C@H]1c1ccc(O)cc1 | 0.305 | 0.0424 | -0.0363 | -0.267 | -0.231 | 0.873 | 1.25 | 0.393 (inactive) | -0.339 | 0.0274
21 | COc1ccc(NN2C(C(O)c3cc(OC)c(OC)c(OC)c3)C=CC3C(=O)N(C4CCCCC4)C(=O)C32)cc1 (stereo not given) | 0.833 | -0.194 | 0.123 | 0.767 | 1.63 | 1.09 | 1.07 | 1.02 (inactive) | 1.51 | 0.0734
22 | O=C(NCc1ccccc1)[C@@]1(Cc2ccccc2)COC(c2ccc(OCCCO)cc2)=N1 | 0.618 | 0.0094 | -0.255 | 0.0532 | 0.46 | 1.51 | 1.19 | -3.27 (inactive) | 0.792 | 0.113
23 | CCC(=O)[C@]12O[C@@]3([C@@H]4C(=O)OCC[C@@H]41)N(CC)C(C)=C(C(=O)OC)[C@@H](c1ccccc1)N3C2=O | 0.162 | -0.337 | -0.116 | 0.0911 | -0.925 | 0.0983 | 0.966 | -0.13 (inactive) | -0.255 | 0.176
24 | C[C@@H]1NC(=O)CC=C[C@@H](C)[C@@H]2C=C[C@H](O)[C@@H](COC(=O)[C@H](C)NC(=O)CC=C[C@@H](C)[C@@H]3C=C[C@H](O)[C@@H](COC1=O)O3)O2 | -0.703 | 0.0339 | -0.0511 | 0.216 | 0.0211 | -0.428 | -0.247 | 0.587 (inactive) | 0.229 | -0.0994
25 | COc1ccc([Si](C)(C)[C@@H]2[C@@H](CCO)O[C@]3(C(=O)N(Cc4ccc(NC(=O)[C@H](C)O)cc4)c4ccccc43)[C@H]2C)cc1 | 0.0169 | 0.395 | -0.0606 | 0.585 | 0.684 | 1.05 | 1.19 | -4.16 (inactive) | 0.152 | -0.0618
26 | O=C(NCc1ccccc1)c1ccc(Br)cc1[N+](=O)[O-] | -0.375 | 0.13 | -0.138 | 0.438 | 0.596 | 0.661 | 0.341 | -0.567 (inactive) | 0.514 | -0.114
27 | COC(=O)[C@@]1(Cc2ccccc2CN=[N+]=[N-])N=C(c2ccc(OCCCO)cc2)O[C@H]1c1ccccc1N=[N+]=[N-] | 0.127 | -0.523 | -0.0004 | -0.259 | 0.167 | 1.09 | 1.13 | 1.17 (inactive) | 0.19 | 0.0826
28 | [N-]=[N+]=NCc1ccccc1C[C@@]1(C(=O)O)N=C(c2ccc(OCCCO)cc2)O[C@@H]1c1ccccc1N=[N+]=[N-] | 0.168 | -0.259 | -0.0242 | 0.377 | 1.55 | 1.66 | 1.22 | -1.6 (inactive) | 0.521 | -0.0994
29 | C[C@H]1COC(=O)[C@@H]2CCCN2C(=O)[C@@H](C)COC(=O)[C@@H]2CCCN2C1=O | -0.295 | 0.491 | -0.163 | 0.0646 | 0.415 | -0.567 | -0.436 | -3.16 (inactive) | -0.041 | -0.134
30 | CC(C)CN1C(=O)[C@@]2(Cc3ccccc31)c1ccccc1C(=O)N(C1CCCCC1)[C@H]2c1ccc(CO)cc1 | 0.523 | -0.21 | -0.172 | -0.538 | -1.08 | -0.388 | -0.0501 | 0.172 (inactive) | -0.382 | -0.226

— PubChem BioAssay
